Assay results published in PubChem BioAssay.
The source made the active and inactive calls.

Experiments:
Albumin (Bos taurus) = Albumin (Bos taurus) (UniProt P02769); test: bovine serum albumin binders on microarray, profiling panel, artefact control for SMM control protein annotation, biochemical, small-molecule microarray, Alexa647 label, 635/667 nm fluorescence (AID 1118); conditions: BSA-A647 binding, fluorescence 635 nm, higher = more signal;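 note: score merges 667 nm emission intensity and signal-to-noise per printed compound spot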
Chain of Albumin (Bos taurus) (P02769 whole entry, looked up): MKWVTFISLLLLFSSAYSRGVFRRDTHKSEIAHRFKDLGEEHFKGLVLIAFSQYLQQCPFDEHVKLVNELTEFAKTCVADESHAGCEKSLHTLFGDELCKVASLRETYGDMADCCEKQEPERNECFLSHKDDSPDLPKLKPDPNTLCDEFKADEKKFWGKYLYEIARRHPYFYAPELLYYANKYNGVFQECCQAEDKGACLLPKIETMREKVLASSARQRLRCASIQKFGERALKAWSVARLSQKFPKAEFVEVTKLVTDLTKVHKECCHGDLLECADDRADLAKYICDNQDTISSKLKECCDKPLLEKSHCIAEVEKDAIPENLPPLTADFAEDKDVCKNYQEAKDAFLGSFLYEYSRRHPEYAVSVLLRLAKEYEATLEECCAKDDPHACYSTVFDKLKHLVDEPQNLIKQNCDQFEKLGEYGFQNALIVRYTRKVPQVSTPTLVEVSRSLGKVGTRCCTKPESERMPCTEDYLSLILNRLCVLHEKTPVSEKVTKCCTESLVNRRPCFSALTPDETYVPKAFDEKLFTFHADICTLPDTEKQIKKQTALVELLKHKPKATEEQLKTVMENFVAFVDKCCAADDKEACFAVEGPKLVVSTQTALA

[1] = small-molecule microarray binders of probe aXIP, primary screen, biochemical, NeuroSMM set, 635/667 nm fluorescence (AID 1119); conditions: higher = more signal, called active from +8 up or from −8 down;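 note: probe is the protein aXip251-270 applied at 1 µg/mL to compound-printed slides; binding of probe to printed compounds measured as 667 nm fluorescence plus signal to noise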
[2] = small-molecule binders of probe aNOTCH3, primary screen, biochemical, small-molecule microarray, 635/667 nm fluorescence (AID 1120); conditions: higher = more signal;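 note: probe is a biotin-tagged antibody raised against NOTCH3 rather than NOTCH3 protein; score merges spot fluorescence near 667 nm with spot signal to noise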
[3] = small-molecule binders of probe aNOTCH2, primary screen, biochemical, small-molecule microarray, 635/667 nm fluorescence (AID 1121); conditions: higher = more signal;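 note: score merges feature fluorescence read at 667 nm with its signal to noise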
[4] = molecular target: Carbonic anhydrase 2 (Homo sapiens) (UniProt P00918); test: CAII small-molecule binders, profiling panel, biochemical, small-molecule microarray, Alexa647-labelled CAII (AID 1122); conditions: CAII-A647 binding fluorescence, higher = more signal
[5] = COS7 lysate on small-molecule microarray, probe aHis, 635 nm (AID 1123); conditions: COS7 cell lysate, fluorescence, higher = more signal;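 note: z-score combines 667nm fluorescence intensity with signal-to-noise per printed compound spot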
[6] = compound binding in COS7 lysate, probe aLAP1, primary screen, cell lysate, small-molecule microarray (AID 1124); conditions: probe aLAP1, fluorescence, higher = more signal;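 note: lysate comes from COS7 cells expressing LAP1 and is applied at 0.3 µg/mL; score merges spot fluorescence near 667 nm with signal-to-noise over triplicate slides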
Sam68 (KHDRBS1) = test: Sam68 small-molecule binders, primary screen, biochemical, small-molecule microarray, 635 nm fluorescence (AID 1125); conditions: small-molecule microarray binding, higher = more signal;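 note: score merges 667 nm channel intensity with signal to noise over triplicate slides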
[7] = tested on: Chordin-like protein 2 (CHRDL2); test: CHRDL2 small-molecule binders, primary screen, biochemical, small-molecule microarray, 635 nm fluorescence (AID 1126); conditions: small-molecule microarray binding, fluorescence 635 nm; higher = more signal;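 note: printed compound slides probed with Chrdl2 protein at 4 µg/mL for 1 h at 4 C; score merges 667 nm emission intensity with signal to noise over three replicate slides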
[8] = molecular target: Concanavalin-A (Canavalia ensiformis) (UniProt P02866); test: ConA small-molecule binders, primary screen, artefact control for SMM control protein annotation, biochemical, small-molecule microarray, Alexa647 label, 635 nm (AID 1127); conditions: ConA-A647 binding fluorescence, higher = more signal;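 note: z combines 667 nm emission intensity with signal-to-noise across three replicate slides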
Chain of Concanavalin-A (Canavalia ensiformis) (P02866 whole entry, looked up): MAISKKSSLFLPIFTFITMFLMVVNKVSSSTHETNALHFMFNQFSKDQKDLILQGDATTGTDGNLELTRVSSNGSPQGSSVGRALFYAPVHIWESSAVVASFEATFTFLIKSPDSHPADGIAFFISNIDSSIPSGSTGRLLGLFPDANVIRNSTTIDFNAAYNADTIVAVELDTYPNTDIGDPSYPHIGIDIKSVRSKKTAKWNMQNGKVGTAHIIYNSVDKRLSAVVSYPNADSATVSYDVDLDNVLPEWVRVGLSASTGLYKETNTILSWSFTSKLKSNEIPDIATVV

[9] = anti-His antibody binders, primary screen, artefact control for SMM control protein annotation, biochemical, small-molecule microarray, 635 nm fluorescence (AID 1128); conditions: anti-His Alexa647 antibody binding, higher = more signal;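 note: score merges feature fluorescence with signal-to-noise for each printed compound spot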
[10] = tested on: Human papillomavirus type 1a E7 protein (residues 1-88); test: HPV1a E7 small-molecule binders, primary screen, biochemical, small-molecule microarray, residues 1-88, 635 nm (AID 1129); conditions: small-molecule microarray binding, fluorescence 635 nm; higher = more signal
[11] = molecular target: Focal adhesion kinase 1 (Homo sapiens) (UniProt Q05397); test: small-molecule microarray binders of FAK, primary screen, biochemical, 635/667 nm fluorescence, BSA, DTT (AID 1130); conditions: PTK2 binding, 635 nm fluorescence, higher = more signal;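 note: composite of spot emission at 667 nm and signal to noise over triplicate slides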
Chain of Focal adhesion kinase 1 (Homo sapiens) (Q05397 whole entry, looked up): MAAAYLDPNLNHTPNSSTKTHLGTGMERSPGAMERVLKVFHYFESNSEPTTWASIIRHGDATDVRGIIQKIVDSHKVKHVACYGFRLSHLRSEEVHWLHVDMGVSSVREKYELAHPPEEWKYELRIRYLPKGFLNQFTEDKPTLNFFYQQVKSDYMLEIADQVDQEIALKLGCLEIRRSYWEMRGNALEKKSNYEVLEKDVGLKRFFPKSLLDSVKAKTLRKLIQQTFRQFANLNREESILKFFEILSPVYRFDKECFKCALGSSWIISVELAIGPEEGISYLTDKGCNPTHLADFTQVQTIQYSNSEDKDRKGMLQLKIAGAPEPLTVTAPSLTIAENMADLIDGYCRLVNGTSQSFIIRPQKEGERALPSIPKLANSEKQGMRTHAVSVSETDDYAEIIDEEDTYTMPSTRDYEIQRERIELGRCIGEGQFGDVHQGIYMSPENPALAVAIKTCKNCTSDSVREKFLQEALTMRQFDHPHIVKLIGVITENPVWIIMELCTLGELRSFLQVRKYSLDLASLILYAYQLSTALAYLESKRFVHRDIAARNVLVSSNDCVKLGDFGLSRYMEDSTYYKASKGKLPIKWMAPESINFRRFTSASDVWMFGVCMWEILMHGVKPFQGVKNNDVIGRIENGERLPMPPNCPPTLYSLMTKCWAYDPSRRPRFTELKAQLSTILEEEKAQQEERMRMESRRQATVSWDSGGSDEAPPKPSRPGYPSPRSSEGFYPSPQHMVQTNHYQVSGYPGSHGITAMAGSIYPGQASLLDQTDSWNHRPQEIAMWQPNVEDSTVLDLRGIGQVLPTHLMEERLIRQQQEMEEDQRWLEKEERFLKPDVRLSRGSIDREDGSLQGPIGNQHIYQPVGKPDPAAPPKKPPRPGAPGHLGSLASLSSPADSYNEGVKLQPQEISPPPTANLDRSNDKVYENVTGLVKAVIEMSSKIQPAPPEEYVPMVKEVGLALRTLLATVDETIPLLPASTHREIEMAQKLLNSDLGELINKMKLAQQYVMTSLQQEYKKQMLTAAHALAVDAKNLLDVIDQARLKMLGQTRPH

[12] = tested on: Fibrinogen (Alexa647-labelled); test: fibrinogen binders on compound microarrays, profiling panel, artefact control for SMM control-protein annotation, biochemical, small-molecule microarray, 635/667 nm fluorescence (AID 1131); conditions: fibrinogen-A647 binding fluorescence, higher = more signal;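 note: z-score merges 667 nm fluorescence with per-spot signal-to-noise over triplicate slides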
[13] = molecular target: Follistatin (Homo sapiens) (UniProt P19883); test: follistatin binders on small-molecule microarrays, primary screen, biochemical, small-molecule microarray, 635/667 nm fluorescence (AID 1132); conditions: FST binding, 635 nm fluorescence, higher = more signal
Chain of Follistatin (Homo sapiens) (P19883 whole entry, looked up): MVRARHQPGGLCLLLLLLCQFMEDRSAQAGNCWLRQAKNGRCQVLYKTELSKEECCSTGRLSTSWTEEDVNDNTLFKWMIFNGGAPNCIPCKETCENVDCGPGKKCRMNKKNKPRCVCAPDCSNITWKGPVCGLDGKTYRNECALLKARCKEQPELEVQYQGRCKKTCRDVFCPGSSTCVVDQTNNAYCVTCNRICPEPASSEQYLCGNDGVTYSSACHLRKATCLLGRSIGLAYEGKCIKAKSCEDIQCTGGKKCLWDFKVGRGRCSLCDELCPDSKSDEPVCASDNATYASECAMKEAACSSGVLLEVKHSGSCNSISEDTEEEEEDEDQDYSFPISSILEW

[14] = molecular target: Fibroblast growth factor 2 (Homo sapiens) (UniProt P09038); test: FGF2 binders on small-molecule microarrays, primary screen, biochemical, small-molecule microarray, 635/667 nm fluorescence (AID 1133); conditions: small-molecule microarray binding, FGF2, fluorescence 635/667; higher = more signal
Chain of Fibroblast growth factor 2 (Homo sapiens) (P09038 whole entry, looked up): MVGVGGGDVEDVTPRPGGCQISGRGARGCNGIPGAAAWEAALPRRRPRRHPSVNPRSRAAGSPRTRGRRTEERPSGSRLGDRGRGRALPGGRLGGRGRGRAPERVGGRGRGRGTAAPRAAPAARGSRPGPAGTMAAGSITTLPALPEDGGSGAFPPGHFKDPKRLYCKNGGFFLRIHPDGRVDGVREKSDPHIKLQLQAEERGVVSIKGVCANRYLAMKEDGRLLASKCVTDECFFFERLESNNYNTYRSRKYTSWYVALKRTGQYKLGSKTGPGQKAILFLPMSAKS

[15] = mitochondrial membrane potential change in A549 cells, profiling panel, cell-based, JC-1 fluorescence, basal, 24 h, 100 nL (AID 1138); conditions: higher = more signal;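 note: A549 lung adenocarcinoma cells under basal conditions with no added stimulus; test concentration not given here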
Lefty1 = Lefty1 binders on small-molecule microarrays, primary screen, biochemical, small-molecule microarray, 635/667 nm fluorescence (AID 1139); conditions: small-molecule microarray binding, fluorescence 635/667; higher = more signal
[16] = tested on: wheat germ agglutinin (Triticum aestivum), Alexa647-labelled; test: wheat germ agglutinin binders on compound microarrays, profiling panel, artefact control for SMM control-protein annotation, biochemical, small-molecule microarray, 635/667 nm fluorescence (AID 1140); conditions: WGA-A647 binding, 635 nm fluorescence, higher = more signal;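 note: score merges 667 nm feature emission with signal to noise over triplicate slides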
[17] = molecular target: Luciferin 4-monooxygenase (Photinus pyralis) (UniProt P08659); test: firefly luciferase enzyme inhibitors, primary screen, biochemical, luminescence, purified enzyme, 2006 set (AID 1141); conditions: SteadyGlo luminescence, 30 min, higher = more signal, called active from +8 up or from −8 down;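 note: cell-free assay with purified firefly luciferase at 100 ng per well in PBS; test concentration not given here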
Chain of Luciferin 4-monooxygenase (Photinus pyralis) (P08659 whole entry, looked up): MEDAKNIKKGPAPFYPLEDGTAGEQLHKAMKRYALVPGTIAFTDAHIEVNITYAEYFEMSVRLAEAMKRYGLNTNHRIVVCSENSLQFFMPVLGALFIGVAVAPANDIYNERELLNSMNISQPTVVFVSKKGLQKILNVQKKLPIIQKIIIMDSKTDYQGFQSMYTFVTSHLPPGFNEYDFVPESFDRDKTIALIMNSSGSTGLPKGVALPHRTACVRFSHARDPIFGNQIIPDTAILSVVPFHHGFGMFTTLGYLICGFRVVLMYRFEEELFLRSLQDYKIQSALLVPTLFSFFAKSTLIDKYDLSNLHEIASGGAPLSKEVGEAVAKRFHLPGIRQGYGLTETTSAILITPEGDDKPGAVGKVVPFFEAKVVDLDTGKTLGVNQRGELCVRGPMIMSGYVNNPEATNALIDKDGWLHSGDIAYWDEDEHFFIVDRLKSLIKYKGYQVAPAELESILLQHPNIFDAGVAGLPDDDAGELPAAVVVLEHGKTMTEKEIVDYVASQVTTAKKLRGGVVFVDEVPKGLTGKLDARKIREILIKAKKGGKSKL

Compound | composite z-score (Albumin (Bos taurus)) | composite Z-score [1] | composite z-score [2] | composite z-score [3] | composite z-score [4] | composite z-score [5] | composite z-score [6] | composite z-score (Sam68 (KHDRBS1)) | composite z-score [7] | composite z-score [8] | composite z-score [9] | composite z-score [10] | composite z-score [11] | composite z-score [12] | composite z-score [13] | composite z-score [14] | z-score [15] | composite z-score (Lefty1) | composite z-score [16] | z-score [17]
COc1ccc(O[C@H]2C=C[C@@H](c3ccccc3)O[C@@H]2CON=C(C)CCC(=O)OC[C@H]2O[C@H](c3ccccc3)C=C[C@@H]2Oc2ccc(OC)cc2)cc1 | 0.12 | 0.456 (inactive) | -0.165 | -0.123 | -0.62 | -1.14 | -0.295 | -2.54 | -0.633 | -0.652 | 0.704 | -2.01 | -0.204 | -0.218 | -0.174 | -0.922 | 0.0976 | -0.162 | -1.13 | 1.27 (inactive)
O=C(C=Cc1ccc2c(c1)OCO2)c1ccc(F)cc1 | -0.744 | -0.188 (inactive) | 0.278 | -0.0811 | -0.236 | -0.542 | 0.134 | -0.21 | 1.31 | 0.108 | 0.877 | -0.575 | -0.174 | 0.0796 | 0.853 | 1.31 | -0.0292 | 1.21 | -0.177 | -6.89 (inactive)
COc1cccc([C@@H]2Oc3ccc(OC)cc3C(=O)[C@H]2O)c1 | 0.78 | 0.0773 (inactive) | -0.0377 | -0.119 | 0.445 | -0.279 | 0.158 | 0.325 | 0.488 | 0.711 | 0.575 | 0.193 | 0.0207 | 0.823 | 0.536 | 0.449 | -1.54 | 0.678 | -0.173 | -1.6 (inactive)
COC(=O)CC=C[C@@H](C)[C@H](OCc1cccc(-c2ccccc2)c1)C1CCCCC1 | 0.0024 | 0.369 (inactive) | -0.195 | -0.109 | 0.942 | -0.159 | 0.0206 | -0.679 | 1.23 | 0.923 | -0.791 | -0.46 | -0.0125 | -0.14 | 0.768 | -0.226 | 0.237 | 0.0133 | 0.534 | -0.0245 (inactive)
C#CCCCON=C1C[C@@H](O)[C@@H](O)[C@@H]2[C@@H]3C(=O)N(C(C)(C)C)C(=O)[C@@H]3CC[C@H]12 | 0.725 | -0.483 (inactive) | 0.0306 | -0.0272 | -0.466 | 0.126 | 0.0192 | -0.454 | 0.557 | -0.482 | 0.0217 | -0.204 | -0.0811 | 0.589 | -0.861 | -0.127 | -0.049 | -0.912 | 0.903 | 0.541 (inactive)
CCOC(=O)CCN1C(=O)[C@H]2[C@H]3[C@H](O)[C@H](O)CC(=NOCc4ccccc4)[C@H]3CC[C@H]2C1=O | -0.271 | 0.119 (inactive) | 0.191 | -0.0467 | -0.19 | 0.343 | -0.27 | 0.152 | 0.578 | -0.477 | 0.0669 | -0.469 | -0.017 | 0.658 | -0.851 | -0.772 | 0.229 | -0.579 | 0.343 | 0.563 (inactive)
O=C(NN=C1C[C@@H](O)[C@@H](O)[C@@H]2[C@@H]3C(=O)N(Cc4ccccc4)C(=O)[C@@H]3CC[C@@H]12)OCc1ccccc1 | -0.225 | 0.586 (inactive) | 0.0591 | -0.129 | -0.362 | -0.723 | -0.169 | -0.917 | 0.476 | -0.292 | 0.298 | -0.0375 | -0.0741 | 0.272 | 0.165 | 0.242 | 0.257 | 0.321 | -0.148 | 0.472 (inactive)
COC(=O)[C@H](C)NC(=O)CCC1CC(OC(=O)NCCc2ccc(F)cc2)CC2(CCCC(COC(=O)NCc3cccc(C(F)(F)F)c3)O2)O1 (stereo not given in full) | 0.0516 | 0.116 (inactive) | 0.133 | -0.0652 | 0.193 | 0.702 | -0.363 | 0.267 | 0.208 | 0.401 | 0.158 | 0.637 | 0.145 | 0.563 | 1.19 | 0.617 | -0.0843 | 1.43 | 0.0337 | 0.0641 (inactive)
C[C@H]1CC[C@H]2C(=O)OC(CO)CN2[C@@H]1c1ccc(Br)cc1 (stereo not given in full) | 0.0691 | 0.456 (inactive) | -0.0647 | -0.192 | -0.244 | -0.416 | -0.311 | 0.253 | 0.453 | -0.17 | 0.58 | -0.805 | -0.442 | 0.276 | 0.124 | -0.153 | -0.486 | -0.0811 | 0.162 | -0.0741 (inactive)
O=C1[C@H]2[C@H]3[C@H](O)[C@H](O)CC(=NOC[C@@H](O)COCc4ccco4)[C@H]3CC[C@H]2C(=O)N1c1ccc(F)cc1F | -0.0108 | -0.214 (inactive) | -0.291 | -0.146 | 0.823 | -0.823 | 0.0839 | -1.25 | -0.48 | -1.03 | -0.385 | 0.553 | -0.0614 | -1.6 | -0.868 | -1.01 | 0.383 | -0.0889 | 0.972 | -0.243 (inactive)
